Data reported in PubChem BioAssay AID431 (Sanford-Burnham Center for Chemical Genomics, 2006).
The whole screen tested about 63,000 compounds, of which about 1,100 (1.7%) were called active.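 Rule for the calls: active = compounds whose percent cytotoxicity in the single-dose primary screen, scaled between solvent and toxic-drug controls, exceeds 50; inactive = the rest.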 The sample as a whole holds a higher share of actives than the screen did. Entries with a potency or affinity are not part of this list.

Assay: viability loss of HPDE-C7K cells – cell-based, fluorescence, HTS, primary screen (AID 431);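 note: 0% = DMSO solvent wells and 100% = doxorubicin-treated wells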
Details: HPDE-C7K KRASV12 cells, Alamar Blue viability, 48 h; at 10 µM; stronger effect = higher value

Compound | cytotoxicity
COc1ccc(CCNc2ncnc3[nH]ncc23)cc1OC | -5.5% (inactive)
c1ccc(-c2ccc(-n3ccnc3)cc2)cc1 | 2.4% (inactive)
CCOC(=O)c1c(-c2ccsc2)csc1N | -5.8% (inactive)
CCn1c2ccccc2c2cc(NC(=O)N3CCOCC3)ccc21 | -7.1% (inactive)
CCOC(=O)N1CCC(NC(=O)C2CCC(CNS(=O)(=O)c3ccc(OC)cc3)CC2)CC1 (configuration not stated) | 0.5% (inactive)
COc1ccccc1/C=N/n1cnnc1 | -11.3% (inactive)
O=C1C(C=NCCCn2ccnc2)=C(O)c2ccccc21 | 1% (inactive)
Cc1onc(-c2ccccc2Cl)c1C(N)=O | 8% (inactive)
CC1(C)Cc2c(C#N)c(NCCN3CCOCC3)nc(-c3ccco3)c2CO1 | 8.7% (inactive)
CCN(CCNC(=O)C1CCCN(Cc2nc(-c3ccc(OC)cc3)oc2C)C1)c1ccccc1 (configuration not stated) | 62.7% (active)
Cc1ccc2oc(=O)c3cc(C(=O)N4CCN(C(=O)c5ccco5)CC4)sc3c2c1 | 11% (inactive)
Cn1c(SCC(=O)NC(C)(C)C)nnc1-c1ccc(C(C)(C)C)cc1 | 8.1% (inactive)
c1ccc(-n2nnnc2SCCCSc2nc3ccccc3s2)cc1 | 2% (inactive)
Cc1ccc(Nc2nc(C)c(CCC(C)C)c(=O)[nH]2)cc1 | 1.8% (inactive)
Cc1ccc(C(=O)NCCNC(=O)CN2CCCC2)cc1 | -4.9% (inactive)
CC(C)CC(=O)N1CCN(S(=O)(=O)c2ccc(F)cc2)CC1 | 0.4% (inactive)
CCOC(=O)c1ccc(NC(=O)CCC(=O)OC)cc1 | 0% (inactive)
CCc1ccccc1NC(=O)CN(C)C(=O)CN1C(=O)NC2(CCCCCC2)C1=O | 2.1% (inactive)
CCCn1c(=C(C#N)C#N)s/c(=C2\C=Cc3ccccc3N2CC)c1=O | 6% (inactive)
O=C(CN1CCOCC1)NCc1ccccc1 | -11.4% (inactive)
Cn1c(=O)c(C(=O)NC2CCCCCCC2)c(O)c2ccccc21 | 13.6% (inactive)
CC(=O)N1CCN(c2ccc(Nc3ncnc4c3oc3ccccc34)cc2)CC1 | 19.3% (inactive)
C=CCSC1=N/C(=C\C=C\c2ccco2)C(=O)S1 | 33.1% (inactive)
O=C1NC(c2ccccc2)(C(F)(F)F)SC2=NCCCN12 (configuration not stated) | 6.7% (inactive)
c1ccc(CNc2c3c(nc4ncnn24)CCCC3)nc1 | -2.6% (inactive)
c1ccc2c(c1)[nH]c1c(N3CCCC3)ncnc12 | 20% (inactive)
COc1cc(O)c(NC(C)=O)c2nonc12 | 1.5% (inactive)
